Assay results published in the supplement of paper PMC6555819.

What was measured:
Experiment in all cases: PBM binding z-score (relative to random genomic background probes); higher = stronger binding; sequences stand for … in GC…GCGATTGACAGCGTAGAATGAAGG
[1] = test system: RARb homodimer (NR concentration 270 nM)
In short: (§1)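 Antibodies against each partner of ligand-free nuclear receptor dimers (one per run) detected binding on custom Agilent 4×180K protein-binding microarrays after 1 h incubation. The double-stranded probes had 34-nt variable regions carrying direct-repeat seeds, single-nucleotide variants, half-site ablations and random human genomic background sequences. Binding z-scores, from regression-normalized fluorescence, use the random background probes as reference.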

[2] = test system: RARg:RXRa (NR concentration 270 nM, RXRa partner concentration 90 nM)
In short: as §1

[3] = test system: RARg homodimer (NR concentration 270 nM)
In short: as §1

[4] = test system: RXRa DBDmut IVT, anti-RXR (DBD mutation: RXRa K156A/R161A, NR concentration 90 nM)
In short: as §1

[5] = test system: RXRa homodimer (NR concentration 180 nM)
In short: as §1

[6] = test system: THRa:RXRa (NR concentration 90 nM, RXRa partner concentration 90 nM)
In short: as §1

[7] = test system: THRa homodimer (NR concentration 90 nM)
In short: as §1

[8] = test system: VDR:RXRa (NR concentration 270 nM, RXRa partner concentration 90 nM)
In short: as §1

[9] = test system: VDR homodimer (NR concentration 270 nM)
In short: as §1

Sequence | PBM binding z-score [1] | PBM binding z-score [2] | PBM binding z-score [3] | PBM binding z-score [4] | PBM binding z-score [5] | PBM binding z-score [6] | PBM binding z-score [7] | PBM binding z-score [8] | PBM binding z-score [9]
AGAATGAGGTTAATATCAGGGAAACAGAATACAT | 0.835 | 1.84 | 1.48 | 1.22 | 2.14 | 2.36 | 0.795 | 1.04 | 0.82
TCTGCTAGGTCAACGATGTTCAGCTAATCTGCTA | 2.97 | 3.73 | 4.24 | 1.03 | 2.47 | 2.73 | 0.88 | 1.67 | -0.288
TCTTGTAAATCAACAGGAGGTTAAGAAAGATCGA | 0.787 | 0.681 | 0.518 | 1.04 | 1.11 | 0.911 | -0.242 | 1.16 | 0.513
GCAGACAGGTGAAAAGCAGGTAACTCAGGGTGGC | 0.095 | 0.178 | -0.088 | -0.616 | 0.348 | 1.28 | -0.428 | -0.329 | -0.329
GGAACGAGGGCAAAGTTGCTAGCATCTGTCGACG | 1.09 | 1.27 | 1.73 | 2.63 | 1.07 | 0.852 | -0.505 | 1.01 | 1.46
TCATATAGGGAAACAGGTGAAAGTCCGTAAGTTA | 0.562 | 0.344 | 0.215 | 1.66 | 0.796 | 0.537 | 0.314 | 0.918 | -0.0866
CGTCCAAGGTCAGCAGGTAAGTGAAAGCGACGTG | 3.74 | 5.27 | 5.92 | 2.48 | 3.94 | 3.46 | 2 | 2.55 | 0.856
GTACCAAGGTGAATCGGTCGTTGATGAGTAGGCG | 1.27 | 1.17 | 1.01 | -0.343 | 0.482 | 1.49 | 0.486 | -0.122 | -0.443
CCTAGTTGGTCAGGAGGTCACGCACCGGATATGA | 4.9 | 5.68 | 4.98 | 0.815 | 5.93 | 3.94 | 2.78 | 4.58 | 2.71
CGAACTAGGTCAAGGACAGTTAATCTCCGCACGC | 3.38 | 3.88 | 4.87 | 1.65 | 2.89 | 3.09 | 2.12 | 1.6 | 0.602
ATCTTTAGGTAAAGATAGTTCAGTGAATGCAAAT | 0.997 | 0.713 | 0.798 | 0.388 | 0.298 | 1.23 | 0.203 | 0.897 | 0.742
ATACCAAGGAGATCGTGAGGTCGTTGATACTAAC | 0.696 | 0.264 | 0.458 | 0.394 | 0.833 | 2.37 | 1.63 | 1.44 | 3.26
TAGCCTAGGTCATGGGCCAATATACCACGCGAAC | 2.95 | 4.22 | 4.2 | 0.955 | 3.55 | 3.1 | 1.43 | 2.06 | 0.541
CCTTACGGGTCACTGACGGGTTATAGCATTTGGA | 3.38 | 5.58 | 4.49 | 1.51 | 5.1 | 2.74 | 0.301 | 3.7 | 0.822
GCTATTAGTTGAAAGGGCAACCGCATGATTCTCG | 1.73 | 1.4 | 1.04 | 0.935 | 1.29 | 0.332 | -0.105 | 0.504 | 0.195
TCATATAGGTAAATGCTAGGTTAAAGTCCGATCT | 0.967 | 0.772 | 0.598 | 1.74 | 0.914 | 1.35 | 0.664 | 1.33 | 0.441
AGTAGCAGGCCAAGTTTGGGTCACTCAAACAAAG | 2.22 | 2.3 | 1.7 | -0.435 | 0.67 | 2.62 | 1.08 | 0.609 | 0.19
CAAACTAGGTCAATGGTCAAAGTCGAGCCAACCA | 3.34 | 3.81 | 4.56 | 1.51 | 2.95 | 2.56 | 0.976 | 1.67 | 0.812
CGAACTAGGTCAGACCAGGACAGTGAAGGATGAT | 2.36 | 2.82 | 3.53 | 0.518 | 1.51 | 4.75 | 0.741 | 1.03 | -0.102
CAAACTAGGTCACAGAGGTCATAGTCCGTGCGTA | 5.33 | 6.83 | 7.33 | 3.4 | 7.32 | 4.76 | 3.22 | 8.31 | 7.02
TCTAGTTGGTCAAGGGTCACACACTCGAAATGCG | 4.19 | 5.29 | 4.87 | 1.59 | 6.31 | 3.13 | 1.47 | 4.32 | 2.76
TCTATTAGTTGAAGCGCAACCGACGAGTCCGTTT | -0.298 | -0.0942 | -0.507 | 1.16 | 0.302 | -0.201 | -0.12 | 0.736 | 0.818
TCGAGTAGGTAAGGGGCATTCAGAATGGCGTCGA | 0.551 | -0.117 | -0.0823 | -0.0222 | 0.0821 | -0.336 | -0.325 | 0.0857 | 0.178
TCATATAGGTAATACAGGTGCAAGTCGGCATCTA | 0.266 | 0.587 | 0.617 | 1.65 | 0.938 | 1.16 | -0.0511 | 1.91 | 1.03
CGTCCAAAGTCAGCAGGTCAGTGAAAGCGACGTG | 2.43 | 1.31 | 1.5 | 0.597 | 0.851 | 1.05 | 0.291 | 0.372 | 0.0938
TCTAGCAGGCCAGAGCGTCACTCAAGAGGTACGG | -0.99 | -0.32 | -0.282 | -0.0985 | -0.0625 | -1.43 | -1.22 | -0.608 | -0.792
